# Peg3 imprint – genomic imprint erasure induction; mouse ES Peg3-LacZ reporter, beta-gal luminescence, 40 h; Potency, µM (highest dose often 60.7 µM), inactives show at the highest dose activity change, positive = activation, actives largely listed as activators; 110,000 tested, 0.02% active
#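 Readout: BetaGlo luminescence (5 min, room temp) for LacZ from the normally silent maternal Peg3 allele in female Peg3LacZ-Neo ES cells. Cells 300/well, 40 h, 37C, 5% CO2. Data normalized per plate to negative controls.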
# HEK293 cAMP ctrl – raises cAMP in parental HEK293 cells, TSHR agonist counter-screen | parental HEK293 CNG cAMP sensor, membrane potential fluorescence | Potency, µM (doses to about 57.1 µM), without a hit: top-dose activation, actives largely listed as activators | 73,000 tested, 2.5% active; also: % of control where 0% means no effect; nearly all actives have a fitted effect of over 55% in size
#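 Parental HEK 293 cells stably expressing a cAMP-gated CNG channel were loaded with membrane potential dye containing 100 uM RO 20-1724 for 60 min. Compound added for 30 min; depolarization read as fluorescence intensity at 590 nm.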
# TSHR ag – TSH receptor (human) agonism | Potency, µM (doses to about 57.1 µM), for the others: top-dose activation, most hits filed as activators | 73,000 tested, 0.48% active | HEK293-CNG-TSHR cells (CNG channel as cAMP sensor), membrane potential dye, cAMP | P16473; active = well fitted activation curve with a large enough effect in the main read-out, with a control signal flat, not every such curve was filed as active; inconclusive = small, poorly fitted or top-dose-only effect, or a change in a side signal; inactive = no such curve, though single readings can be large or run the other way; % of control where 0% means no effect;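 also: the control signal comes from parental cells without the receptor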
# Target sequence (P16473 whole entry, looked up): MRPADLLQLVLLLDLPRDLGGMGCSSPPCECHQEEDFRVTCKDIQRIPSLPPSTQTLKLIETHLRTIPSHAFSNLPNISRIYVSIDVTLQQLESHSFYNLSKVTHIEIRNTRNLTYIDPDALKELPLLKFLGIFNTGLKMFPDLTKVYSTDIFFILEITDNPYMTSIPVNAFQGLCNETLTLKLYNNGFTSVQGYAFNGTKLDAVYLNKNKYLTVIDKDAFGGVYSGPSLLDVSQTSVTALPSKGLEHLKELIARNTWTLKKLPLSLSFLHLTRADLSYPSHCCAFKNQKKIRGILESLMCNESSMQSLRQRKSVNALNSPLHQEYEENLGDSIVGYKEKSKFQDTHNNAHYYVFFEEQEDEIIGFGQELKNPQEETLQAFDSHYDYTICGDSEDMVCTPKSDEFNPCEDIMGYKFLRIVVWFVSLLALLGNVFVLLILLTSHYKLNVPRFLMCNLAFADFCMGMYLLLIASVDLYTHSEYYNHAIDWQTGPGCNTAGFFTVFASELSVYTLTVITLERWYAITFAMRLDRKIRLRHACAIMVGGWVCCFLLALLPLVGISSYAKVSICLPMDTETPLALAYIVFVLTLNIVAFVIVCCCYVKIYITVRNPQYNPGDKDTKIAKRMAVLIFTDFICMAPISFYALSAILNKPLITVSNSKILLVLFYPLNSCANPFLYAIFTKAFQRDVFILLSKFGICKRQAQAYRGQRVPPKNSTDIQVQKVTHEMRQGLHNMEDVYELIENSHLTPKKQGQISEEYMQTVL
#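 HEK 293 cells stably expressing TSHR and a cAMP-gated CNG channel; parental CNG-only cells as counterscreen. Cells preloaded 60 min with membrane potential dye plus 100 uM RO 20-1724, then compound 30 min; fluorescence read at 590 nm.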
# The depositor's hits bear a star; ? = inconclusive; / = no result given; [ ] = another dose, or the depositor's remark. Shown is part of a subset that was picked to be rich in hits. Unless noted, calls follow the shape of the dose curve; as a rule, active = well fitted activation curve with a large enough effect; inconclusive = small, poorly fitted or top-dose-only effect; inactive = no such curve, though single readings can be large or run the other way. Potency is read from the fitted curve at half-maximal effect.
SMILES,Peg3 imprint,HEK293 cAMP ctrl,TSHR ag
O=C(OCc1nnc(-c2ccccc2)o1)C1=COCCO1,-1.5%,3.6%,1.0%
COCCn1c(=O)c(CCc2ccccc2)nc2cnc(N3CCOCC3)nc21,3.98µM*,2.3%,13.4%
O=C(NC12CC3CC(CC(C3)C1)C2)N1CCN(C(=O)C2CCCO2)CC1 (centres undefined),-19.7%,0.0%,-1.7%
CCOC(=O)c1cc(-c2ccco2)nc2c1c(C)nn2CCC#N,-12.6%,?,?
CCN(c1cccc(C(F)(F)F)c1)S(=O)(=O)c1ccc2c(c1)CCN2C(=O)C1CC1,-29.9%,25.1µM*,?
Nc1nonc1-c1noc(N2CCCCC2)n1,-61.0%,10µM*,?
COc1ccc(-c2nc(C#N)c(N3CCN(c4ccccc4)CC3)o2)cc1,-10.1%,11.8%,/
O=C(c1cccc(F)c1)N1CCC2(CC1)CN(c1cccc(-c3ccccc3)c1)C2,/,18.2%,17.7%
CCC(C)(c1ccc(C(=O)OC)s1)c1ccc(C(=O)OC)s1,-15.2%,20µM*,?
Cc1cc(C)n(Cc2ccccc2Cl)n1,-7.3%,0.9%,-2.8%
O=C(Nc1cccc(C(F)(F)F)c1)c1cc(CN2CCOCC2)on1,1.6%[10.9 µM],/,/
Cc1ccccc1-c1ccc2ncnc(NCc3cccs3)c2c1,-17.0%,3.98µM*,?
COc1ccc(/C=N/n2c(SC)nnc2-c2ccccc2)c(OC)c1OC,-23.9%,?,?
O=C(NC1CCCCCC1)c1cc(S(=O)(=O)N2CCOCC2)ccc1N1CCCCC1,-15.4%,25.1µM*,?
C=C(CO)[C@H]1Cc2c(ccc3c2O[C@H]2COc4cc(OC)c(OC)cc4[C@@H]2C3=O)O1,/,29.8%,21.1%
COc1ccc(Cn2c(C(=O)O)c(CNCc3ccc(SC)cc3)c3ccc(OC)cc32)cc1,-8.5%[10.9 µM],/,/
CCOc1ccc(C(=O)Nc2nc(-c3ccc(Br)cc3)ns2)cc1,-13.7%[10.9 µM],/,/
Cc1cccc(-c2nc3nc(C)cc(NCc4ccccc4Cl)n3n2)c1,-6.7%[10.9 µM],/,/
Cc1nc(N2CCOCC2)c2oc3ccccc3c2n1,-7.9%,16.1%,7.9%
O=C(Nc1ccccc1Cl)[C@H](CSCc1ccccc1)N1Cc2ccccc2C1=O,10.4%[10.9 µM],/,/
Cc1ccc(C)c(CNC(=O)c2ccc3c(c2)nc2n3CCCCC2)c1,-9.6%[10.9 µM],/,/
COC(=O)c1cc(CSc2nc3ccc(C)cc3[nH]2)oc1C,-20.8%,20µM*,?
N[C@@H](C(=O)O)[C@@H]1C[C@H]1C(=O)O,/,6.4%,6.5%
COC(=O)[C@@]1(Cc2ccc(OC)cc2)[C@H]2c3cc(C(=O)N4CCCC4)n(CCN4CCOCC4)c3C[C@H]2CN1C(=O)c1ccccc1,-5.3%,20µM*,?
COc1ccc(CNC(=O)Cn2c(=O)nc(-c3ccccc3)c3cc(Cl)ccc32)cc1OC,16.0%[10.9 µM],/,/
SMILES,Peg3 imprint,HEK293 cAMP ctrl,TSHR ag
Oc1ccc([C@@H]2CNCCc3c2cc(O)c(O)c3Cl)cc1,-15.5%,?,?
CN[C@@H]1[C@H](O)[C@H](NC)[C@@H]2O[C@]3(O)C(=O)C[C@@H](C)O[C@H]3O[C@@H]2[C@H]1O,/,3.0%,0.7%
CCCCOn1c(C)c(C(=O)OCC)c2c3no[n+]([O-])c3ccc21,9.5%,6.6%,18.5%
CCC(Sc1nc2cc3c(cc2c(=O)n1CCCCCC(=O)NCc1ccc2c(c1)OCO2)OCO3)C(=O)NCCCOC (centres undefined),-2.8%[10.9 µM],/,/
O=C(COC(=O)c1ccccc1NC(=O)c1ccco1)Nc1ccc2c(c1)OCO2,-47.4%,?,?
Clc1ccc(-c2nnc3sc(-c4ccc(Br)o4)nn23)cc1,-13.8%,4.3%,/
Cc1cccc(C)c1NC(=O)CSc1nnc(-c2ccoc2C)n1C,-1.5%,10.3%,0.4%
N#Cc1ccccc1NC(=O)c1ccc(-c2ccccc2Cl)o1,-8.4%,25.1µM*,?
O=C(Nc1ccc(Cl)cc1)c1cc(S(=O)(=O)N2CCc3ccccc32)ccc1F,-11.6%[10.9 µM],/,/
Cc1cn2c(=O)cc(COc3cccc(NC(=O)c4ccc(C(C)(C)C)cc4)c3)nc2s1,-17.2%[10.9 µM],/,/
CCN1C(=O)[C@H]2[C@H]3[C@H](O)[C@H](O)C/C(=N/OC[C@@H]4O[C@H](c5ccccc5)C=C[C@@H]4Oc4ccc(OC)cc4)[C@@H]3CC[C@@H]2C1=O,/,-5.3%[11.4 µM],-1.4%[11.4 µM]
CS(=O)(=O)Nc1cccc(-c2cncnc2NCc2cccs2)c1,-4.9%,-0.7%,7.0%
Cc1ccc(Cl)cc1NC(=O)CC(O)(C(F)(F)F)C(F)(F)F,-16.4%,6.31µM*,?
CCC(C)(C)n1nnnc1C(C(C)C)N1CCN(C)CC1 (centres undefined),-9.9%,13.3%,6.1%
Cc1cccc(CNc2nc(-c3ccccc3CN(C)C)nc3ccccc23)c1,-30.5%,0.794µM*,?
CCOc1ccc(NC(=O)Cn2c(=O)n(CCCCCC(=O)NCc3ccccc3)c(=O)c3sccc32)cc1,-13.9%[10.9 µM],/,/
COC(=O)[C@@]1(Cc2ccc(OC)cc2)[C@H]2c3cc(C(=O)N(C)C)n(Cc4ccsc4Br)c3C[C@H]2CN1C(=O)c1ccccc1,-19.0%,6.31µM*,?
C=CCSc1nc(O)c(CC)c(=O)n1C(C)CC (centres undefined),3.9%,20.1%[11.4 µM],12.8%[11.4 µM]
